Results from PubChem BioAssay AID1490 (National Center for Advancing Translational Sciences (NCATS), 2009).
The whole screen tested about 310,000 compounds, of which about 11,000 (3.5%) were called active. Another 4% or so got no clear call; they are omitted. Many of the other results were omitted from the sample, so actives are more common in it than they were. A number with no mark means an inactive call. Calls follow the shape of the dose curve; as a rule, active = well fitted inhibition curve with a large enough effect; inconclusive = small, poorly fitted or top-dose-only effect, or another doubt; inactive = no such curve, though single readings can be large or run the other way. Non-standard residues stand in square brackets, D forms with d. Residues, ends and D or L forms follow the SMILES beside them. ξ: configuration not given here. *: point of attachment. Cbz = O=C(OCc1ccccc1)*; ξL = CC(C)CC(N)C(=O)O; ξP = O=C(O)C1CCCN1
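Also: the enzyme is Sfp with the accession as filed and its product quenches rhodamine fluorescence.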
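For largest response in the series, negative = inhibition in this document: 0% = enzyme reaction without inhibitor and -100% = no enzyme wells.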
Potency is read from the fitted curve at half-maximal effect.

Each compound was assayed against 4'-phosphopantetheinyl transferase ffp (Bacillus subtilis) (UniProt Q9F4F7) (assay: qHTS Assay for Inhibitors of Bacillus subtilis Sfp phosphopantetheinyl transferase (PPTase)). Conditions: Biochemical Sfp PPTase activity.
Source text: Assay Submitter: Michael Burkart, University of California, San Diego
Screening Center PI: Austin, C.P.
Screening Center: NIH Chemical Genomics Center [NCGC]
The covalent attachment of a phosphopantetheinyl (4'-PP) arm to a variety of synthases and other proteins is a key posttranslational protein modification. The 4'-PP is installed on the proteins post-translationally from coenzyme A (CoA) on a conserved serine residue by action of phosphopantetheinyl transferase (PPTase) enzymes. Phosphopantetheinylation is essential for synthase activity, and removal of the PPTase gene precludes natural product synthesis in microorganisms, or in the case of fatty acid biosynthesis, renders the organism unviable. PPTase enzymes belong to a distinct structural superfamily. Within bacteria, these enzymes are grouped into two classes based upon primary structure, the AcpS-Type and Sfp-Type PPTases.
Sfp-type PPTases, corresponding to an activator of surfactin production in Bacillus subtilis, are responsible for modifying type I polyketide and nonribosomal peptide synthases of prokaryotes. Sfp-type PPTases are responsible for the activation of a variety of pathogen-associated virulence factors. Among these compounds are toxins such as mycolactone from Mycobacterium ulcerans, siderophores such as vibriobactin from Vibrio cholerae or mycobactin from Mycobacterium tuberculosis, as well as the mycolic acids which form the waxy cell wall of Mycobacteria. The biosyntheses of these natural products are considered attractive targets for drug design.
In search of small molecule Sfp-PPTase inhibitors, a fluorescence quenching assay was developed for detection of Bacillus subtilis Sfp-PPTase enzymatic activity in a miniaturized high-throughput format. The consensus ybbr acceptor peptide […] was N-terminally labeled with Black Hole Quencher-2 (BHQ-2) and used in combination with rhodamine-labeled coenzyme A as a co-substrate.
Inhibition of Sfp-PPTase was detected by recording the fluorescence intensity change over a 30-minute reaction period at a 525 nm excitation and 598 nm emission. Reagents were supplied by Michael Burkart and Timothy Foley, University of California at San Diego.
This BioAssay deposition is for validation of the developed Sfp-PPtase assay.
Assay Buffer: 50 mM Hepes-Na pH 7.6, 10 mM MgCl2, 0.01% Nonidet P-40, and 0.01% BSA.
3 uL of Sfp-PPTase enzyme (final concentration 15 nM) and 1 uL of substrate mixture (final concentration for rhodamine-CoA and BHQ-2-YbbR 5 uM and 12.5 uM, respectively) dispensed in columns 1, 2, 5 - 48. Columns 1 and 2 used to generate neutral control (uninhibited reaction)
Three uL of reagents, consisting of buffer (in columns 3 and 4 as negative control) and Sfp-PPTase (in columns 1, 2, 5 - 48) were dispensed into 1,536-well Greiner black solid bottom plate. Compounds (23 nL) were transferred via Kalypsys pintool equipped with 1,536-pin array. The plate was incubated for 15 min at room temperature, followed by the addition of 1 uL substrate to start the reaction. The plate was then centrifuged at 1000 rpm for 15 seconds, and the fluorescence intensity recorded on a ViewLux High-throughput CCD imager (Perkin-Elmer) using standard BODIPY optics (525 nm excitation and 598 nm emission). The plate was then incubated for 30 minutes, and a second read on the ViewLux was performed. The fluorescence intensity difference over the 30-minute period was used to calculate the respective reaction rate for each well.
`CC(C)CC(NC(=O)C1CCCN1C(=O)[C@@H](C)NC(=O)OCc1ccccc1)C(=O)NCC(N)=O` (stereo not given in full) (Cbz-[dA][ξP][ξL]G-NH2) showed a largest response in the series, negative = inhibition of 4.6%.
`Nc1nnnn1/N=C/c1cccc(Br)c1` showed a largest response in the series, negative = inhibition of 2.63%.
`O=C(O)CSc1nnc(-c2ccc3c(c2)OCO3)n1-c1ccccc1` was tested, and the largest response in the series, negative = inhibition was 30.8%.
With `Fc1ccccc1Cn1cnc(NC(=S)NCCc2ccccc2)n1` the largest response in the series, negative = inhibition was -24.4%.
Compound `CCCCOC(=O)Cn1c(=O)n(CC(=O)OCCCC)c2cc(C)ccc21` has a largest response in the series, negative = inhibition of 7.32%.
For `Cc1cc(C)n(-c2nc(O)cc(=O)[nH]2)n1`, the Potency was 15.8 µM (active).
`COc1ccc(S(=O)(=O)NCCc2cc3ccc(C)c(C)c3[nH]c2=O)cc1` was tested, and the largest response in the series, negative = inhibition was 8.17%.
`CCCC[C@H]1COCCS(=O)(=O)N1Cc1cccc(Cl)c1` was tested, and the largest response in the series, negative = inhibition was -5.24%.
Compound `O=C(Nc1cc(C(F)(F)F)ccc1Cl)c1cc(C2CC2)on1` has a largest response in the series, negative = inhibition of 15.4%.
For `CCCn1c2ccccc2c2cnn(CC(=O)NCCCN3CCCCC3CC)c(=O)c21` (stereo not given), the largest response in the series, negative = inhibition was 4.88%.
Compound `CC1C(=O)Nc2ccccc2N1C(=O)c1c(F)cccc1F` (stereo not given) has a largest response in the series, negative = inhibition of 14.4%.
With `CCOc1ccccc1NC(=O)Cn1nnc(C(=O)NCc2cccs2)c1N` the Potency was 50.1 µM (active).
`CCc1ccc(S(=O)(=O)N/N=C\c2ccc([N+](=O)[O-])o2)cc1` was tested, and the Potency was 56.2 µM (active).
`Cc1coc2c1c(C)cc1oc(=O)c(CC(=O)NCC(=O)N[C@H](C(=O)O)C(C)C)c(C)c12` showed a largest response in the series, negative = inhibition of 1.89%.
`O=C(Nc1ccc(O)cc1)c1ccccc1O` gave a largest response in the series, negative = inhibition of -1.36%.
With `CCOC(CNC(=O)C1CCN(S(=O)(=O)c2ccc3nc4c(c(C(=O)O)c3c2)CC(C)CC4)CC1)OCC` (stereo not given) the largest response in the series, negative = inhibition was 9.57%.
`O=C(COc1ccccc1Cl)N1CCCCCCC1` gave a largest response in the series, negative = inhibition of 23.9%.
`Cc1cccc(C(=O)NNC(=O)c2cccc([N+](=O)[O-])c2)c1` was tested, and the largest response in the series, negative = inhibition was 12.7%.
`Cc1ccc(Cc2cnc(NC(=O)/C(C#N)=C/c3ccc(-c4cccc([N+](=O)[O-])c4)o3)s2)cc1` gave a largest response in the series, negative = inhibition of 3.34%.
For `COC(=O)C1=C(C(=O)OC)[C@@H]2N(C)c3ccccc3[C@@]23C[C@@H](C(=O)OC)N(S(=O)(=O)c2ccc(Br)cc2)C3=N1`, the largest response in the series, negative = inhibition was 14%.
`Cc1ccc(/C=N/NC(=O)CSc2nc3ccccc3o2)cc1` gave a largest response in the series, negative = inhibition of -16.9%.
`C[C@H]1Cc2c(COc3ccccc3)nc3c(c2CO1)CN(C(=O)Nc1cccc(C#N)c1)CC3` showed a largest response in the series, negative = inhibition of 13.6%.
For `CSc1nsc(SC)c1NC(=O)OC1CCCCC1`, the Potency was 56.2 µM (active).
Work on `COC(=O)NNC1=CC(=O)CC(C)(C)C1` yielded a largest response in the series, negative = inhibition of -3.96%.
With `CCCCC[C@H]1CN(C2CCCCC2)C(=O)[C@@H]1CC(=O)NCc1ccc(OC)cc1` the largest response in the series, negative = inhibition was -4.46%.
`Cc1ccccc1N1CC(C(=O)Nc2nnc(SCCC3OCCO3)s2)CC1=O` (stereo not given) was tested, and the largest response in the series, negative = inhibition was -15.5%.
For `Cc1noc(C)c1/C=N/Nc1ccc2ccccc2n1`, the largest response in the series, negative = inhibition was 25.3%.
`O=C1CSC(=S)N1c1ccc(O)cc1` was tested, and the largest response in the series, negative = inhibition was -9.51%.
For `O=C(Nc1cccnc1)c1cc(Cl)ccc1Cl`, the largest response in the series, negative = inhibition was 16.1%.
`O=S(=O)(NC1CC1)c1ccc(F)c(F)c1` showed a largest response in the series, negative = inhibition of 16.5%.
In the case of `Cc1cc(C)c(OCC(=O)N/N=C/c2ccco2)c(C)c1`, the largest response in the series, negative = inhibition is reported as 2.54%.
Work on `CC(=O)N1CCCc2cc(S(=O)(=O)N3CCCC(C(=O)N4CCN(c5cccc(Cl)c5)CC4)C3)ccc21` (stereo not given) yielded a largest response in the series, negative = inhibition of -7.31%.
In the case of `COCCn1c(C)cc(C2=NNC(=Nc3ccc(F)cc3)SC2)c1C`, the Potency is reported as 50.1 µM (active).
With `Cc1cccc(NC(=O)c2sc3nc4c(c(-c5ccco5)c3c2N)CCC4)c1` the largest response in the series, negative = inhibition was -15.6%.
Work on `COc1cccc(-n2c(N)cc(=O)nc2SCC(=O)Nc2cc(C)on2)c1` yielded a largest response in the series, negative = inhibition of 21.7%.
Compound `O=C(Nc1ccc(NC(=O)c2cccs2)cc1)c1ccc2ccccc2c1` has a largest response in the series, negative = inhibition of -1.36%.
With `Cc1ccc(CNC(=O)C2(C(F)(F)F)C/C(=C\CCO)CCCO2)o1` (stereo not given) the Potency was 50.1 µM (active).
Work on `COc1ccccc1N1CCN(S(=O)(=O)CCNC(=O)c2ccc(OC(C)C)cc2)CC1` yielded a largest response in the series, negative = inhibition of 3.56%.
In the case of `CCCn1nnnc1NCc1ccc(OC)cc1`, the largest response in the series, negative = inhibition is reported as 10.3%.
For `O=c1oc2ccccc2c(NC2CCCCC2)c1NS(=O)(=O)c1ccc(Cl)cc1`, the largest response in the series, negative = inhibition was 4.82%.
With `CC(C)(C)OC(=O)CNC(=O)c1[nH]cnc1C(=O)N[C@@H](Cc1ccccc1)C(=O)OCc1ccccc1` the largest response in the series, negative = inhibition was 19.7%.
Compound `CC(C)(C)c1ccc(CN2C(=O)c3ccccc3S2(=O)=O)cc1` has a largest response in the series, negative = inhibition of -8.95%.
In the case of `Cc1cc(C2=NNC(=Nc3ccc(S(=O)(=O)N4CCOCC4)cc3)SC2)c(C)n1CC1CCCO1` (stereo not given), the Potency is reported as 22.4 µM (active).
For `COc1ccc(N2CCN(C(=O)CSc3nc4cc(OC)c(OC)cc4cc3C#N)CC2)cc1`, the Potency was 63.1 µM (active).
`CCc1ccc2c(c1)C(c1ccc([N+](=O)[O-])cc1)=NNC(c1ccccc1)=N2` was tested, and the largest response in the series, negative = inhibition was -18%.
